EphB4 ephrin blk = EphB4-ephrin-B2 interaction antagonists, primary screen, biochemical, TNYL-RAW peptide probe, fluorescence polarization | AID 720, 2007 | inhibition, % at 7 µM | 97,000 tested, 0.15% active | EphB4 LBD / TNYL-RAW-Alexa532 peptide | Ephrin type-B receptor 4 (Homo sapiens), P54760;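 active = inhibition above the screen-wide mean inhibition plus 3 SD, cut at about 15% in these data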;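 also: 0% = DMSO wells and 100% = excess unlabeled TNYL-RAW peptide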
D1 allo mod = D1 CRE-luciferase signal change, two-sided – cell-based, HEK293 D1, dopamine EC30, D1 allosteric modulator project, primary screen; 58,000 tested, 5.9% active; dopamine EC30 potentiation; actives deviate in either direction; B-score at 10 µM;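 active = luminescence count or its row- and column-corrected plate score outside the 99.7% band of the plate's sample wells, on either side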
Target sequence (P21728 whole entry, looked up): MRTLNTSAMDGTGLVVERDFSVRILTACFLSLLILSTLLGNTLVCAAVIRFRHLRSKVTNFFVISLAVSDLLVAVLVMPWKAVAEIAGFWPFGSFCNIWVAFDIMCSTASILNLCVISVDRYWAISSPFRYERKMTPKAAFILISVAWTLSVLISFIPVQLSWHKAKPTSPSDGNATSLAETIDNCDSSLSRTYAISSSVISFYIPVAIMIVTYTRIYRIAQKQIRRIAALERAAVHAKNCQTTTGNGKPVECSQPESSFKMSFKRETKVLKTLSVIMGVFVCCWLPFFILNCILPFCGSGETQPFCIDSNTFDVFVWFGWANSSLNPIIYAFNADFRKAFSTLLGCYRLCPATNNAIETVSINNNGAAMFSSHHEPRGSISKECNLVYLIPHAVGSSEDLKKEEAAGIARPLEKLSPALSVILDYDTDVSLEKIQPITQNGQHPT
DAT uptake mod = changed hDAT dopamine uptake under cocaine IC80, either direction, primary screen, cocaine antagonist project, cell-based, LLC-PK1 hDAT, [14C]-dopamine uptake, MLSMR. LLC-PK1 hDAT cells, [14C]-dopamine uptake with cocaine IC80; actives deviate in either direction. B-score at 10 µM. Sodium-dependent dopamine transporter (Homo sapiens), Q01959. AID 449768, 2010. 110,000 tested, 1.3% active;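 active = Z score or B-score, a plate-position-corrected score, falls beyond the plate's 99.7% confidence bounds, in either direction; inactive = both scores lie inside the 99.7% bounds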;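 also: scored against the spread of the other compound wells on the same plate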
D1 PAM confirm = D1 receptor positive allosteric modulators, retest, confirmation, cell-based, HEK293 D1, CRE-luciferase, duplicate | shares compounds with D1 allo mod | dopamine EC30 potentiation; hits give high values | luminescence at 10 µM | 2,200 tested, 88% active | AID 642, 2007;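 active = luminescence in either of two replicates above the same-plate mean plus 3 SD of the low-dose dopamine control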
D1 no dopamine = D1 receptor agonism without dopamine, confirmation, mechanism study for D1 allosteric modulator project, cell-based, HEK293 D1, CRE-luciferase, secondary assay 1; shares compounds with D1 allo mod; luminescence, no dopamine; hits give high values; luminescence at 10 µM; 1,900 tested, 0.8% active; AID 646, 2007; in the data active = luminescence above about 3900
Isoprot counter = counter-screen for D1 modulators: isoproterenol response in HEK293 cells. shares compounds with D1 allo mod. HEK293 D1 CRE-luciferase, isoproterenol EC30 counter-screen. calls only at 10 µM. AID 647. 2,200 tested, 63% active;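 active = luminescence in either replicate above plate mean of wells with a partly effective reference agonist dose plus 3 SD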;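 also: isoproterenol raises cAMP through native beta-adrenoceptor Gs so signal bypasses D1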
* = called active by the depositor; i = inactive; . = not tested or not shown; + = active, no number. The entries come from a sample that favours hits as a whole.

SMILES	EphB4 ephrin blk	D1 allo mod	DAT uptake mod	others
CCCNC(=O)N1CCC(C(=O)c2cccc(F)c2)CC1	-4	.	0.44
CCC(Cc1ccccc1)NC(=O)CSc1ccsc1[N+](=O)[O-] (stereo unspecified)	7	.	0.25
N#Cc1nc(-c2ccccc2F)oc1NCc1ccccc1	5	7.9*	-0.19	D1 PAM confirm=14936*;D1 no dopamine=1516;Isoprot counter=+
CCOC(=O)C1CSc2[nH]c(=O)sc2C1c1ccccc1 (stereo unspecified)	-1	8.2*	-1	D1 PAM confirm=11512*;D1 no dopamine=1668;Isoprot counter=+
CCn1cc(C(=O)NCc2ccccc2OC)c(=O)c2cc(S(=O)(=O)N(C)C)ccc21	.	7.8*	0.66	D1 PAM confirm=13952*;D1 no dopamine=1756;Isoprot counter=+
c1ccc(N(c2ccccc2)c2nc(N3CCOCC3)nc(N3CCOCC3)n2)cc1	.	1.8	.
CC(=O)Nc1cc(C(=O)N2CCCC2)ccc1S(=O)(=O)c1ccc(Cl)cc1	3	.	-1
COc1c2c(c(C)c3c1C(=O)OC3)O[C@@]1(C)CC[C@@]3(O)C(C)(C)OC(=O)CC[C@]3(C)[C@H]1C2	.	.	0.39
COc1ccc(N2CCN(Cc3nc(N)nc(N4CCCc5ccccc54)n3)CC2)cc1	-11	5.7*	0.7	D1 PAM confirm=13244*;D1 no dopamine=1624;Isoprot counter=+
COc1ccc(-c2nnn(CC(=O)N(CC(=O)NC3CCCC3)Cc3cccs3)n2)cc1OC	4	0.19	1.9
O=S(=O)(c1cccc(-c2nc3n(n2)Cc2ccccc2-3)c1)N1CCCCC1	3	.	0.38
CC(=O)Nc1cc2c(cc1C(=O)c1ccccc1)OCCO2	6	6.3*	.	D1 PAM confirm=8592*;D1 no dopamine=1552;Isoprot counter=+
CCOC(=O)Cc1[nH]nc2c1C(c1cccc(OC)c1OC)C(C#N)=C(N)O2 (stereo unspecified)	.	6.3*	1.2	D1 PAM confirm=7976*;D1 no dopamine=1640;Isoprot counter=i
Cc1cccc(C2CC(c3ccccc3)Nc3nc(N)nn32)c1 (stereo unspecified)	2	18*	-0.48	D1 PAM confirm=16344*;D1 no dopamine=1564;Isoprot counter=+
C[C@H]1CCC[C@@]2(O[C@H](CCO)C[C@H](O)[C@H]2O)O1	.	.	-0.17
COC(=O)C1=C(C(=O)OC)[C@@H]2N(C)c3ccc(OC)cc3[C@@]23C[C@@H](C(=O)OC)N(C(=O)COCc2ccccc2)C3=N1	.	.	0.24
COCCCNc1nc2ccccc2nc1NS(=O)(=O)c1cccs1	3	2.8*	-0.75	D1 PAM confirm=10820*;D1 no dopamine=1644;Isoprot counter=i
Cc1nnsc1NC(=O)OCc1ccc(C(C)(C)C)cc1	0	.	0.88
CC(C)c1cc(C(C)C)c(S(=O)(=O)N2c3ccccc3[C@@]3(Br)C[C@H]4C(=O)N[C@@H](Cc5ccccc5)C(=O)N4[C@@H]23)c(C(C)C)c1	.	.	-0.43
C=CCSc1nc(N)c(C#N)c(-c2ccc(C)cc2)c1C#N	3	3.1*	-0.65	D1 PAM confirm=4628;D1 no dopamine=1776;Isoprot counter=i
Cc1cccc(CNc2ccc(C(CC(N)=O)NC(=O)c3cccc(Br)c3)cc2[N+](=O)[O-])c1 (stereo unspecified)	.	.	-0.75
COc1ccc(-c2nnc3sc(C4CCCCC4)nn23)cc1OC	0	15*	1.6	D1 PAM confirm=20172*;Isoprot counter=+
CCOc1ccccc1NC(=O)CSc1ncnc2c1oc1ccccc12	-7	3.6*	1.3	D1 PAM confirm=6488*;D1 no dopamine=1512;Isoprot counter=+
CN1CCN(c2nc(-c3ccco3)cc(C(F)(F)F)n2)CC1	-1	.	-0.74
Cc1nc(-c2ccccc2O)n(S(=O)(=O)N(C)C)n1	-4	5.5*	-1.5	D1 PAM confirm=8136*;D1 no dopamine=1504;Isoprot counter=+
SMILES	EphB4 ephrin blk	D1 allo mod	DAT uptake mod	others
CCOC(=O)CSc1n[nH]c(-c2ccco2)n1	-2	0.017	-0.24
CCOC(=O)c1c(NC(=O)c2nn(CC)cc2Br)c(C#N)nn1-c1ccccc1	-1	2.5	-1
Cc1ccc(C(=O)OCC(=O)Nc2ccc(N(C)C)cc2)cc1NC(=O)c1ccco1	0	.	0.51
CCN(CC)Cc1nc2c(c(=O)[nH]1)C1(CCCC1)Cc1ccccc1-2	3	.	0.39
CCCN1C2=NS(=O)(=O)CCN2c2ccccc21	2	8.4*	-0.27	D1 PAM confirm=20272*;D1 no dopamine=2056;Isoprot counter=+
CC(=O)N1CCc2cc(C(=O)CN3CCC(C)CC3)ccc21	1	0.073	-0.33
COC(=O)c1ccccc1NC(=O)COc1ccccc1	3	5.8*	-0.38	D1 PAM confirm=14156*;D1 no dopamine=1628;Isoprot counter=+
Cc1ccc(-n2c(=O)[nH]c3c(C(N)=O)nc(CC(C)C)nc32)cc1	-3	7.8*	-0.036	D1 PAM confirm=20900*;D1 no dopamine=1632;Isoprot counter=+
COc1ccc(NC(=O)COC(=O)CCCc2c[nH]c3ccccc23)cc1OC	1	.	0.0036
COCCCn1cc(C(=O)c2cc(OC)ccc2OCC(=O)Nc2cc(C)on2)cc(C#N)c1=O	9	.	-0.079
Cc1cccc(NC(=O)Nc2cccc(F)c2)n1	2	2.5	2
CCC[C@@H]1CCCO[C@@](C(=O)NCc2cc(C)n(C)n2)(C(F)(F)F)C1	.	.	-1.3
COC(=O)c1ccc(Cn2cnc3c(sc4nc(N5CCOCC5)c5c(c43)CCCC5)c2=O)o1	.	6.8*	0.57	D1 PAM confirm=8596*;D1 no dopamine=1424;Isoprot counter=+
CCCc1nc(N2CCOCC2)c(C#N)c2c1CCCC2	-5	6.5*	-0.15	D1 PAM confirm=7888*;D1 no dopamine=1524;Isoprot counter=i
COc1cc2[nH]c(=S)n(C3CCCC3)c(=O)c2cc1OC	.	2.9*	0.18	D1 PAM confirm=13356*;D1 no dopamine=1768;Isoprot counter=i
CC1=C(C(=O)OCc2ccccc2)C(c2ccc3c(c2)OCO3)NC(=O)N1CCCC(=O)O (stereo unspecified)	.	.	-0.095
O=C(Nc1cccc2nsnc12)c1ccc(-c2cccc(Cl)c2)o1	-4	.	-0.57
CC(C)Nc1nc(NC(C)C)nc(N(C)C#N)n1	-5	16*	0.49	D1 PAM confirm=21628*;D1 no dopamine=1804;Isoprot counter=+
O=C(NC1CCCc2ccccc21)C1CCN(C(=O)c2sccc2-n2cccc2)CC1 (stereo unspecified)	.	-0.00092	0.14
COc1ccc(-c2cnc(N)nc2-c2ccc(OC)cc2O)cc1	-17	14*	0.74	D1 PAM confirm=16148*;Isoprot counter=+
Cc1occc1C(=O)Nc1ccc(Br)cc1F	-5	.	-1.5
O=C(Nc1nc(-c2nc3ccccc3s2)cs1)c1ccco1	.	0.11	-1.8
CCCOC(=O)c1ccc(Oc2c(-c3ccc(OC)cc3O)n[nH]c2C)cc1	3	-0.051	-0.25
O=C(Cn1cc2c(n1)CCCC2)NCCCN1CCCC1	-1	-0.61	-0.025
CCOC(=O)CSc1nc(N)c(C#N)c(-c2ccc(OCC)cc2)c1C#N	3	0.73	1.2
CCCn1c(SCC(=O)Nc2ccccc2C(=O)OC)nc2c1c(=O)n(C)c(=O)n2C	9	8.5*	-0.42	D1 PAM confirm=12220*;D1 no dopamine=1740;Isoprot counter=+
Cc1ccc2cc(C)c3nnc(SCC(=O)Nc4nc5c(s4)CCCC5)n3c2c1C	1	.	1.9
CCn1c(CNc2nc3ccccc3n2C(C)C)nc2ccccc21	-3	.	1.2
Cc1ccc(C(=O)CSc2nnc(-c3ccco3)n2Cc2ccccc2)cc1	1	-0.75	0.17
O=C(C1=C[C@H](c2csc3ccccc23)C[C@H](OCc2ccc(CO)cc2)O1)N1CCN(Cc2ccc3c(c2)OCO3)CC1	.	.	0.013
